Source: PubChem BioAssay AID1476 (National Center for Advancing Translational Sciences (NCATS), 2009)
Out of some 200,000 compounds screened, about 4,500 (2.2%) were called active. Inconclusive results (about 12%) are left out. Calls follow the shape of the dose curve; as a rule, active = well fitted inhibition curve with a large enough effect; inconclusive = small, poorly fitted or top-dose-only effect, or effect the other way; inactive = flat fitted curve, though single readings scatter. The sample as a whole holds a higher share of actives than the screen did.

Each compound was assayed against Cruzipain (Trypanosoma cruzi) (UniProt P25779) (assay: qHTS Assay for Promiscuous and Specific Inhibitors of Cruzain (without detergent)). Details: purified cruzain, Z-FR-AMC fluorescence, no detergent.
Summary of the method: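 Purified cruzain at 1.5 nM, pre-incubated 15 min with compound at room temperature in 100 mM sodium acetate pH 5.5, 5 mM DTT, 0.00005% Triton X-100. Reaction started with 2 uM Z-FR-AMC; AMC fluorescence increase over 60 s gives rate.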
Also: nearly all actives have a fitted effect of over 40% in size.
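For max response, negative = inhibition in this document: plate controls were enzyme without inhibitor for no effect and buffer without enzyme for full effect.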
Potency is read from the fitted curve at half-maximal effect.

Cruzipain (Trypanosoma cruzi), sequence (P25779 123-467 limits assumed): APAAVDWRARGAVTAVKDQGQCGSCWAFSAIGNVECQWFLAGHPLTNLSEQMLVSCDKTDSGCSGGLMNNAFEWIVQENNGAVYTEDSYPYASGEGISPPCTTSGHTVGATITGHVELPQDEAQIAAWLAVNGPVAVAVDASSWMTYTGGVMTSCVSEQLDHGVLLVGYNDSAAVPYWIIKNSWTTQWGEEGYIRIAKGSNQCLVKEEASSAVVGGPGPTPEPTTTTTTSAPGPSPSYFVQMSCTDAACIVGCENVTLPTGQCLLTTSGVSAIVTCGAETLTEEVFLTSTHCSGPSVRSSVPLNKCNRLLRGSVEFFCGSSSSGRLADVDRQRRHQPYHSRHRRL

| Compound | max response, negative = inhibition | Potency |
| --- | --- | --- |
| CCOc1cccc(C(=O)Nc2cccnc2)c1 | 1.56% (inactive) | – |
| Cc1cccc(C(=O)Nc2ccc(-c3nc4ncccc4o3)cc2C)c1 | -6.61% (inactive) | – |
| COc1ccccc1-c1cc(C(=O)N2CCCCC2)no1 | -9.93% (inactive) | – |
| Cc1cc(=O)[nH]c(SCC(=O)N2c3ccccc3CC2C)n1 (stereo not given) | -2.54% (inactive) | – |
| COc1ccc(CCNC(=O)CCCn2c(=O)c3ccccc3n(Cc3ccc(F)cc3Cl)c2=O)cc1OC | 13.2% (inactive) | – |
| CCCN1C(=O)C(O)(CC(=O)c2ccc(CC)cc2)c2cc(Br)ccc21 (stereo not given) | 2.6% (inactive) | – |
| Cc1ccc(S(=O)(=O)N2CC(=O)Nc3ccccc32)cc1C | 2.47% (inactive) | – |
| CCOc1ccc(NC(=O)CSc2nc3ccccc3c(=O)n2Cc2cccs2)cc1 | -21.1% (inactive) | – |
| Cc1cccc(C(=O)NCC(=O)OCC(=O)N2CC3(C)CC2CC(C)(C)C3)c1 (stereo not given) | – | 12.6 µM (active) |
| O=c1cc(-c2ccc(O)c(O)c2)oc2cccc(O)c12 | 0.411% (inactive) | – |
| CCc1ccc(NC(=O)N2CCN(C(=O)c3nsc4ccccc34)CC2)cc1 | -5.87% (inactive) | – |
| COCCN(CCOC)S(=O)(=O)c1ccc(C(=O)Nc2nc3c(s2)CCc2ccccc2-3)cc1 | -1.58% (inactive) | – |
| O=C(Nc1nc2c(s1)CCCC2)c1ccccc1F | -4.21% (inactive) | – |
| Clc1ccccc1CSc1nnc(-c2ccco2)c(-c2ccco2)n1 | – | 15.8 µM (active) |
| CCOC(=O)C1=C(C)Nc2sc(C(=O)c3ccc(Br)cc3)c(N)c2C1c1ccc(C(=O)OC)cc1 (stereo not given) | – | 10 µM (active) |
| Cc1nc2cnc(Nc3ccccc3)nc2n(Cc2ccc(F)cc2)c1=O | -10.9% (inactive) | – |
| COc1ccc(OC)c2sc(N3CCN(C(=O)C4COc5ccccc5O4)CC3)nc12 (stereo not given) | -0.959% (inactive) | – |
| COc1ccc(/C=C(/CC(=O)Nc2ccc(C)cc2)c2nc3ccccc3s2)cc1 | – | 31.6 µM (active) |
| CCCC1=Nc2cc(C(=O)NCc3ccco3)ccc2Sc2ccccc21 | -12.6% (inactive) | – |
| CCCC12CN3CC(CCC)(CN(C1)C3c1c[nH]c3ccc(OC)cc13)C2=O (stereo not given) | 15.7% (inactive) | – |
| CCOc1ccc(C(=O)N2CCN(CCc3ccccn3)CC2)cc1 | -2.86% (inactive) | – |
| Cc1ccccc1CSc1nc(-c2ccccc2)nc2c1Cc1c(CO)cnc(C)c1O2 | -5.34% (inactive) | – |
| Cc1cc(C)c2nc(NC(=O)c3ccc4c(c3)OCO4)sc2c1 | – | 10 µM (active) |

| Compound | max response, negative = inhibition | Potency |
| --- | --- | --- |
| O=C(OCN1C(=O)c2ccccc2C1=O)/C(=C\c1ccco1)NC(=O)c1ccccc1 | – | 0.398 µM (active) |
| N#Cc1c(NC(=O)CSc2nc3ccccc3c(=O)n2Cc2ccco2)sc2c1CCCC2 | – | 10 µM (active) |
| CCCCSc1ncnc2c1sc1nc(N3CCOCC3)c3c(c12)CCCC3 | 3.5% (inactive) | – |
| Cc1sc(NC(=S)NC(=O)c2cccs2)nc1-c1ccc(CC(C)C)cc1 | – | 10 µM (active) |
| Cc1ccc(S(=O)(=O)n2nc(C)c(S(=O)(=O)N3CCCCCC3)c2C)cc1 | -10.4% (inactive) | – |
| Cc1ccc(S(=O)(=O)c2nc(-c3cccs3)oc2N2CCCCC2)cc1 | 3.47% (inactive) | – |
| Cc1ccc(C)c(N2CCN(S(=O)(=O)c3ccc4c(c3)C(C(C)C)C(=O)N4)CC2)c1 (stereo not given) | -9.68% (inactive) | – |
| N#Cc1ccc(-c2ccc(Cl)cc2)nc1Oc1ccc(F)cc1 | – | 25.1 µM (active) |
| O=C(COc1ccc(/C=N/NC(=O)c2ccc(O)cc2)cc1)Nc1ccc([N+](=O)[O-])cc1 | -9.42% (inactive) | – |
| O=C(c1ccco1)n1nc(-c2ccc(Cl)cc2)nc1NCc1ccccc1 | 14.9% (inactive) | – |
| Cc1nnc(NCc2ccccc2)c2c1nnn2Cc1ccc(F)cc1 | 10.1% (inactive) | – |
| Cc1onc(-c2ccc(F)cc2F)c1C(=O)Nc1cccc(C(F)(F)F)c1 | -6.18% (inactive) | – |
| CCOc1ccc(N(CC)S(=O)(=O)N2CCCC(C(=O)NCc3ccc(Cl)cc3)C2)cc1 (stereo not given) | 19.9% (inactive) | – |
| CN(Cc1ccccc1)C(=O)c1cc2c(=O)n(C)c3ccccc3c2s1 | 3.44% (inactive) | – |
| O=C(Nc1ccc2nc(SCC(=O)N3CCCc4ccccc43)sc2c1)c1ccc(Cl)cc1 | – | 10 µM (active) |
| COc1ccccc1CNC(=O)C(Cc1ccccc1)NS(=O)(=O)c1ccc2c(c1)oc(=O)n2C (stereo not given) | -15.4% (inactive) | – |
| CC(=O)c1c(Nc2ccccc2)sc(C(=O)c2ccccc2)c1C | 5.34% (inactive) | – |
| CSc1nc(Nc2ccc(F)cc2)cc(-c2ccccc2)n1 | -2.64% (inactive) | – |
| O=C(CCSCc1ccccc1F)N1CCN(c2ccc(Cl)cc2)CC1 | 2.72% (inactive) | – |
| O=C(NC(=S)Nc1ccc2oc(=O)ccc2c1)c1ccc(-c2cccc(Cl)c2Cl)o1 | – | 5.01 µM (active) |
| O=C(Nc1cccc(Cl)c1)c1csnn1 | -5.33% (inactive) | – |
| COc1ccc(-c2c(C)cc3oc(=O)cc(-c4ccccc4)c3c2C)cc1OC | -25.9% (inactive) | – |
| Cc1ccc(-n2ncc(C(=O)N(C)Cc3ccccc3)c2-n2cccc2)cc1 | 19.8% (inactive) | – |

| Compound | max response, negative = inhibition | Potency |
| --- | --- | --- |
| CCCCN(C)CCCNC(=O)CN1N=C(c2ccc(OC)cc2)CCC1=O | 2.7% (inactive) | – |
| Cc1cc(F)ccc1NC1(c2ccccc2)C(=O)c2ccccc2C1=O | -5.27% (inactive) | – |
| Cc1occc1C(=O)Nc1nnc(-c2ccncc2)s1 | -3.11% (inactive) | – |
| COc1cn(CC(=O)Nc2cccc(C)c2C)c(CN2CCCCC2)cc1=O | 9% (inactive) | – |
| O=C(CSc1nc2ccccc2[nH]1)N/N=C/C=C\c1ccccc1[N+](=O)[O-] | 10.4% (inactive) | – |
| COc1ccc(NC(=O)CCCc2nnc3n(CCC(C)C)c(=O)c4sccc4n23)c(OC)c1 | -6.21% (inactive) | – |
| CCOc1ccc(-c2cc3c(=O)n(CC(=O)NCc4ccc(OC)cc4)ccn3n2)cc1 | 4.06% (inactive) | – |
| Cc1ccc(-c2nc(SCc3ccc(Br)cc3)n3[nH]c(=O)cc3n2)cc1 | -0.81% (inactive) | – |
| COC(=O)c1cccc(Cn2nnc3sc4c(c3c2=O)CCC(C(C)(C)C)C4)c1 (stereo not given) | 2.87% (inactive) | – |
| COc1ccc(NC(=O)Cn2nnc(C(=O)NCCc3ccc(OC)c(OC)c3)c2N)cc1 | 28.4% (inactive) | – |
| Cc1cccc(-n2ccnc2SCC(=O)Nc2cccc3ccccc23)c1C | -4.61% (inactive) | – |
| CCc1nnc(SCc2nc(-c3cccc(C)c3)oc2C)c2cc3sc(C)cc3n12 | -17.8% (inactive) | – |
| COc1ccc(NS(=O)(=O)c2cc3c4c(c2)CC(=O)N4CCC3)cc1Cl | -28.2% (inactive) | – |
| CCOC(=O)c1ccc(COC(=O)c2cc(=O)[nH]c3ccccc23)o1 | -5.71% (inactive) | – |
| COC(=O)CSc1nc(C2CC2)nc2ccccc12 | -5.14% (inactive) | – |
| c1cncc(-c2nc(N3CCNCC3)c3ccccc3n2)c1 | 0.953% (inactive) | – |
| Oc1ccc(O)c2c(O)cccc12 | – | 12.6 µM (active) |
| O=C(ON=C1CCN(S(=O)(=O)c2ccccc2)CC1)c1ccc(Cl)cc1 | 20.4% (inactive) | – |
| CCc1ccc(S(=O)(=O)c2nnn3c2nc(NCc2ccccc2OC)c2cc(Cl)ccc23)cc1 | -14.3% (inactive) | – |
| CC(=O)COc1ccc2c(-c3ccccc3)cc(=O)oc2c1 | 2.99% (inactive) | – |
| COc1ccc(C)cc1NC(=O)C(OC(=O)c1cccc(S(=O)(=O)N(C)c2ccccc2)c1)c1ccccc1 (stereo not given) | – | 7.94 µM (active) |
| COc1ccc(C(=O)CSc2nnc(NC(=O)C3CC(=O)N(c4cccc(OC)c4)C3)s2)cc1 (stereo not given) | -5.43% (inactive) | – |
| Cc1ccc(OCCCC(=O)Nc2ccc(N3CCOCC3)cc2)cc1 | -0.526% (inactive) | – |

| Compound | max response, negative = inhibition | Potency |
| --- | --- | --- |
| Brc1ccc(/C=N/N2CCN(C3c4ccccc4-c4ccccc43)CC2)s1 | – | 12.6 µM (active) |
| O=C(CCn1c(=O)c2sccc2n(Cc2ccc(F)cc2)c1=O)NCc1ccc2c(c1)OCO2 | 2.68% (inactive) | – |
| CCOC(=O)c1cc2c(=O)n3ccccc3nc2n(CCCOC)c1=NC(=O)C(C)Oc1ccccc1 (stereo not given) | -4.02% (inactive) | – |
| O=C(Cn1cnc2c(nnn2Cc2ccc(F)cc2)c1=O)NCc1ccc2c(c1)OCO2 | -6.08% (inactive) | – |
| COc1ccc(-c2c3c(=O)n(C)c(=O)n(C)c3cn2NC(C)=O)cc1 | -4.34% (inactive) | – |
| COc1cccc(NC(=O)C(C)Oc2ccccc2)c1 (stereo not given) | 2.56% (inactive) | – |
| Cc1ccccc1N1CCN(CCCOc2ccc3c(C)cc(=O)oc3c2)CC1 | -15.8% (inactive) | – |
| Cc1ccc(C(=O)c2c(NC(=O)c3ccccc3)sc(C)c2C)cc1 | -26.9% (inactive) | – |
| COc1ccccc1C1=Nc2cccc3cccc(c23)N1 | – | 12.6 µM (active) |
| CCN(CC)S(=O)(=O)c1ccc2c(c1)c(=O)c(C(=O)N1CCN(c3cccc(Cl)c3)CC1)cn2C | 15.1% (inactive) | – |
| COc1ccc(NC(=O)CNC(=O)Cn2ccc3ccccc3c2=O)c(OC)c1 | 10.4% (inactive) | – |
| Cc1cccc(NC(=O)c2ccc3nc(C(C)C)oc3c2)c1C | -5.86% (inactive) | – |
| CCOc1ccc(S(=O)(=O)c2cn(Cc3ccccc3)c3ccc(OCC)cc3c2=O)cc1 | -17.9% (inactive) | – |
| CCOC(=O)c1c(NC(=O)c2cccs2)sc(C)c1C | 6.07% (inactive) | – |
| CCCS(=O)(=O)c1ncc(Cl)c(C(=O)Nc2scc(-c3ccccc3)c2C(=O)OCC)n1 | -26.6% (inactive) | – |
| O=C(NCc1ccc2c(c1)CCN2C(=O)c1ccccc1)Nc1cc(F)ccc1F | -19.6% (inactive) | – |
| O=C(CCS(=O)(=O)c1ccccc1)N(Cc1cccnc1)c1nc2c(F)cccc2s1 | 15.4% (inactive) | – |
| O=S(=O)(NCC(c1ccco1)N1CCOCC1)c1cc(F)ccc1F (stereo not given) | -1.04% (inactive) | – |
| COc1ccc(CCNC(=O)CN2CCC(n3nnc4cc(F)ccc43)CC2)cc1OC | 14.7% (inactive) | – |
| CC(=O)c1ccc(NC(=O)CSc2nnc(NC(=O)Nc3ccccc3)s2)cc1 | 10.4% (inactive) | – |
| O=C(Nc1ccc2c(c1)OCO2)c1sc2cc(Cl)ccc2c1Cl | – | 10 µM (active) |
